Only some compounds are listed: those with a hit (about 4.6% of all), similar ones and a draw of the others.
D1 PAM = human D1 dopamine receptor positive modulation | potentiation, % at 10 µM | P21728 | actives 0.036% (n = 360,000) | HEK293 TREx D1 cells, calcium flux, dopamine EC20 potentiation; in the data active = potentiation above about 30%; note: 0% is about no effect
Target sequence (P21728 whole entry, looked up): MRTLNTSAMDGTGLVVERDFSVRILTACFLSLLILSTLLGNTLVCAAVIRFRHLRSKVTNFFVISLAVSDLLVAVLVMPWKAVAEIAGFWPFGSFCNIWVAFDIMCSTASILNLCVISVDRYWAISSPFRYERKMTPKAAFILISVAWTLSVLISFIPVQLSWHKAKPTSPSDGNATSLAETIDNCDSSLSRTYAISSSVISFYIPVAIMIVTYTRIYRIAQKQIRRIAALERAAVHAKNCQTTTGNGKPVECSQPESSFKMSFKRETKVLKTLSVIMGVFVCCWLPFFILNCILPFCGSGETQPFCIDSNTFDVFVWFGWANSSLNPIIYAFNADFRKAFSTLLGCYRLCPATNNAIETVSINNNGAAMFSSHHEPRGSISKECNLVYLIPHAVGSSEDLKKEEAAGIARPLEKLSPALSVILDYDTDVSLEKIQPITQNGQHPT
D1 antagonist = blocks dopamine activation of the human D1 receptor | HEK293 TREx D1 cells, calcium flux, dopamine EC80; hits give low values | activity change, negative = inhibition, % at 10 µM | actives 3.2% (n = 360,000) | AID 504652; in the data active = activity change below about -30%; note: % is set by controls: 0 for no effect and ±100 for the full control effect
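Inducible Hek293 Trex D1 cells (tetracycline, overnight, 30 C). Calcium dye 30–90 min RT. Antagonist mode: EC80 dopamine added after 180 s compound read.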
TRHR agonist-1 = activates the human TRH receptor; TRHR cells, calcium flux fluo-8, FDSS agonist mode; activation, % at 2 µM; P34981; actives 0.18% (n = 360,000); note: 0% is about no effect
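Agonist-mode FDSS calcium read (Ex 480/Em 530, 1 s cycles) in 1536-well TRHR cells with fluo-8 dye, after 10-cycle baseline and 23 nL compound addition; TRH at EC20 (10 nM final) added afterwards for the enhancer phase.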
D1 ag = human D1 receptor agonism. HEK293 T-REx D1 cells, calcium flux, agonist mode. activation, % at 2 µM. actives 1% (n = 360,000). AID 504660; note: 0% is about no effect
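Tetracycline-induced HEK293 TREx D1 cells, force-coupled to calcium signalling, were dye-loaded with a no-wash calcium kit. Compound was pin-added after a 10 s baseline. Fluorescence was read kinetically at 1 cycle/s for 180 s, with calcium rises flagged as agonism.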
TRHR enhancer-1 = allosterically enhances the human TRH receptor; P34981; TRHR cells, fluo-8 calcium fluorescence, EC20 TRH enhancement; enhancement, % at 2 µM; actives 0.66% (n = 360,000); AID 493056; in the data active = enhancement above about 30%; note: 0% is about no effect
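Enhancer read-out: after compound pinning and an initial kinetic agonist-mode read, an EC20 of TRH (10 nM final) was injected and fluo-8 calcium signal (Ex 480/Em 530) followed at 1 s/cycle for 100 cycles in TRHR-expressing cells.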
TRHR enhancer-2 = human TRH receptor allosteric enhancement confirmation. activity change, negative = inhibition, % at 46.1 µM. shares compounds with TRHR enhancer-1. AID 493076. TRH receptor cell assay, enhancer confirmation qHTS. 970 tested, under 10 active; active = well fitted curve in the direction sought with a large enough effect; inconclusive = small, poorly fitted or top-dose-only effect, or another doubt; inactive = no such curve, though single readings can be large; an effect the other way counts as inactive or inconclusive;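 note: compound effect scored on response to added TRH at EC20 of 10 nM; 0% is about no effect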
TRHR agonist-2 = human TRH receptor agonism confirmation | shares compounds with TRHR enhancer-1 | actives 8% (n = 970) | TRHR-expressing cells, agonist activation read-out | Potency, µM (top dose mostly 46.1 µM), inactives show top-dose activation, actives largely listed as activators; active = well fitted curve in the direction sought with a large enough effect; inconclusive = small, poorly fitted or top-dose-only effect, or another doubt; inactive = no such curve, though single readings can be large; an effect the other way counts as inactive or inconclusive; note: potency is the fitted concentration of half-maximal effect; 0% is about no effect; nearly all actives have a fitted effect of over 75% in size
Starred values were filed as active, the others as inactive; ? = inconclusive; / = not tested or not shown. Cut-off read from the data, not from the text of the source, unless noted: active = activation above about 30%; inactive = the rest.

SMILES	D1 PAM	D1 antagonist	TRHR agonist-1	D1 ag	TRHR enhancer-1	TRHR enhancer-2	TRHR agonist-2
COC(=O)/C(C#N)=C1/C=Cc2ccccc2N1	0	-1	0	-2	54*	-7	?
Cc1cccc(C(=O)N/N=C/c2cc(Br)c(Br)o2)c1	-3	-59*	-1	4	54*	-13	-1%
CCS(=O)(=O)N1CCc2cc(C(=O)N3CCN(c4ccc(OC)cc4)CC3)ccc21	-1	3	0	2	-1	/	/
Cc1ccc(C(=O)NCc2nnc(SCC(=O)NC(C)c3ccccc3)n2C)cc1 (stereo unspecified)	-1	1	-1	2	43*	7	-1%
CCOC(=O)c1ccc(NC(=O)C2CCN(S(=O)(=O)Cc3ccccc3)CC2)cc1	1	9	0	1	4	/	/
O=S(=O)(c1ccc(Br)s1)N1CCN(CCc2ccccc2)CC1	-2	-5	1	10	1	/	/
CC(C)CC(=O)NC(=S)N1CCCCCC1	-6	8	0	-2	42*	?	0%
Cc1ccc(N2CCN(C(=O)NC3CCCCC3)CC2)c(C)c1	-4	-6	1	21	-5	/	/
O=C(NC1CC1)C1=NOC(CNc2ncc(C(F)(F)F)cc2Cl)C1 (stereo unspecified)	2	1	1	1	46*	-5	2%
Cc1cc(C(=O)NCCN2CCOCC2)ccc1[N+](=O)[O-]	-4	-1	1	2	45*	0	-1%
CN1CCN(c2ccc(S(=O)(=O)N3CCCCC3)cc2N)CC1	3	5	2	4	60*	1	-1%
C=C1C(=O)O[C@H]2[C@H]1[C@@H](O)CC(=C)[C@@H]1CC(=O)[C@@H](C)[C@H]21	1	11	1	4	52*	-6	1%
COc1cc(/C=N/NC(=O)c2ccc3nc[nH]c3c2)cc(OC)c1OC	-1	7	2	0	14	/	/
Cc1ccc(Cl)cc1N1CCN(S(=O)(=O)N2CCCCC2)CC1	-1	12	0	10	43*	0	1%
N#Cc1ccc(S(=O)(=O)N2CCN(S(=O)(=O)c3ccc4c(c3)OCCO4)CC2)cc1	-6	-12	1	0	-4	/	/
COc1ccc2c(C)c(C(=O)N3CCN(Cc4ccccc4)CC3)oc2c1	0	-4	0	2	70*	?	0%
O=C(NC1CCCCC1)N1CCN(S(=O)(=O)c2ccc(F)cc2)CC1	-6	-22	0	0	46*	-3	1%
CCOc1cc(C(=O)Nc2cc(C)ccc2C)ccc1OCC(=O)N1CCCCC1	-11	-90*	0	2	0	/	/
CCOC(=O)N1CCC(Nc2c(NCCCN(CC)Cc3ccccc3)c(=O)c2=O)CC1	/	13	0	2	-1	/	/
O=C(Cc1nc2ccccc2[nH]c1=O)c1ccccc1	-4	-7	31*	52*	1	-4	?
Cc1ccc(NC(=O)CC(c2ccc(F)cc2)N2Cc3ccccc3C2=O)cc1C (stereo unspecified)	0	-3	0	-1	3	/	/
Cc1cccc(C(=O)N(Cc2ccccc2F)C2CCS(=O)(=O)C2)c1 (stereo unspecified)	-1	-2	-1	3	-2	/	/
CCC(=O)Nc1ccc(S(=O)(=O)N2CCCCC2)cc1OC	0	-4	1	2	44*	-7	-1%
COc1cccc(CN(C)C(=O)c2ccc(S(=O)(=O)Nc3ccccc3F)cc2)c1OC	-6	2	0	1	48*	-3	4%
COC1=C(Nc2ccc(OC)cc2)C(=O)c2ccccc2C1=O	-3	-18	-1	3	-5	/	/
SMILES	D1 PAM	D1 antagonist	TRHR agonist-1	D1 ag	TRHR enhancer-1	TRHR enhancer-2	TRHR agonist-2
O=S(=O)(Nc1cnc2ccccc2c1)N1CCCCCC1	-6	13	1	4	48*	2	4%
COc1ccc(CCNC(=O)C(=O)NCC2OCCN2S(=O)(=O)c2ccc(Cl)cc2)cc1 (stereo unspecified)	-11	-24	0	9	2	/	/
CCc1noc(-c2ccc(N3CCC(C)CC3)c([N+](=O)[O-])c2)n1	-1	5	1	3	2	/	/
O=[N+]([O-])c1ccc(O)c(N=Cc2sc3ccccc3c2O)c1	2	16	17	27	-1	/	/
Cc1ccc(O)c(NC(=O)c2ccccc2-c2ccccc2C(=O)O)c1	5	0	0	5	43*	-2	7%
Oc1ccccc1C1C=C(c2ccc3c(c2)OCO3)NC(c2c(F)cccc2Cl)N1 (stereo unspecified)	2	32	1	12	4	/	/
Cc1ccc2cc3c(NC(=O)C4CCCO4)nn(CC(C)C)c3nc2c1 (stereo unspecified)	-1	/	0	3	47*	?	1%
Cc1cccc(-n2ncc3c(N(C)C4CCCCC4)ncnc32)c1	-2	-4	-1	4	49*	-6	0%
CC(C)c1ccc(OCCCCN2CCCCC2)cc1	5	6	2	12	3	/	/
c1ccc2c(CNCCN3CCOCC3)cccc2c1	-11	-32*	0	3	5	/	/
CCOC(=O)/C(C#N)=C\c1ccc(CC)s1	5	2	0	-1	6	/	/
Cc1ccc(C(=O)NCc2ccncc2)cc1S(=O)(=O)N1CCOCC1	1	-17	0	-1	44*	-8	1%
O=C(NCCC1=CCCCC1)c1cccc(S(=O)(=O)N2CCCCC2)c1	-8	-39*	1	6	2	/	/
COc1ccc(OC)c(C2C=C(c3ccc(C)c(C)c3)Nc3nnnn32)c1 (stereo unspecified)	3	-1	0	2	1	/	/
O=C(N/N=C\c1cc2c(cc1Cl)OCO2)c1cccs1	0	10	2	0	5	/	/
Clc1ccccc1CSc1nc(NCCc2ccccc2)c2ccccc2n1	-1	14	0	4	-5	/	/
COc1ccc(-n2cc(C(=O)N(CCN(C)C)Cc3ccccc3)c3ccccc3c2=O)cc1	-1	-3	2	5	74*	-3	1%

Compound activity (PubChem)
